# From the antibiotic and cytotoxicity screens of Wong et al. (2023)
# The campaign covered roughly 39,000 compounds. About 1,500 (3.8%) were called active. The full list was thinned out, with actives kept by preference.
# Test system: HSkMC (human skeletal muscle cells)
# Experiment: cytotoxicity call (relative viability < 0.9)
# Conditions: 10 µM
row,Structure (SMILES),cytotoxicity call
1,Cc1n[nH]c(=O)nc1N1CCN(C)CC1,inactive
2,CO[C@H]1[C@H]2CC[C@@H]1NC2,inactive
3,[N-]=[N+]=NCc1ccccc1C[C@]1(C(=O)NCc2ccccc2)N=C(c2ccc(OCCCO)cc2)O[C@H]1c1ccccc1N=[N+]=[N-],inactive
4,NC[C@@H](O)c1ccccc1,inactive
5,CO[C@@H]1C=C[C@@H]2[C@H]1N2CCCO (some centres not stated),inactive
6,Cl.c1ccc2c(c1)OCC(C1=NCCN1)O2 (configuration not stated),inactive
7,CN1CCc2cc3c(cc2C1O)OCO3.Cl (configuration not stated),inactive
8,CC(=O)O[C@H]1C[C@@H]2CC[C@@H]3[C@H](CC[C@@]4(C)[C@H]3C[C@H]([N+]3(C)CCCCC3)[C@@H]4OC(C)=O)[C@@]2(C)C[C@@H]1[N+]1(C)CCCCC1,inactive
9,NCC(=O)c1ccccc1,inactive
10,CC(=O)O[C@H]1C[C@@H](OC(C)=O)C(C)(C)[C@@H]2C[C@@H](OC(C)=O)[C@]3(C)[C@H](CC[C@@]4(C)[C@H](c5ccoc5)C[C@H]5O[C@@]534)[C@@]12C,inactive
11,CI.O=C(COc1ccc(Cl)cc1Cl)OC[C@H]1CCCN2CCCC[C@@H]12,inactive
12,CC1OC(OC2C(O)C(O)C(O)C(O)C2O)C(N)CC1NC(=N)C(=O)O.Cl (configuration not stated),inactive
13,CCCCC[C@H]1C(=O)O[C@H](C)[C@H](NC(=O)c2cccc(NC=O)c2O)C(=O)O[C@@H](C)[C@@H]1OC(=O)CC(C)C,inactive
14,N#CC[N+]12CCN(CC1)CC2,inactive
15,Cl.c1cncc(C2CCCCN2)c1 (configuration not stated),inactive
16,c1ccc(-c2ccncc2)cc1,inactive
17,CC12CCC3C(CCC4CC(O)CCC43C)C1CCC2O (configuration not stated),inactive
18,CO[C@@H]1C[C@@H](C[C@H]2CC[C@H](C)[C@H]([C@@H](C)C(=O)O)O2)O[C@]2(O[C@](C)([C@H]3CC[C@@](C)([C@H]4O[C@@H]([C@H]5O[C@@](O)(CO)[C@H](C)C[C@@H]5C)C[C@@H]4C)O3)C[C@H]2C)[C@@H]1C,active
19,O=C1CO[C@]2(CNCCOC2)CN1CC1CC1,inactive
20,NC(=O)c1cn([C@H]2O[C@@H](CO)[C@H](O)[C@@H]2O)c2ncnc(N)c12,active
21,C[C@H]1C[C@H]2CNCC[C@@H]2O1,inactive

row,Structure (SMILES),cytotoxicity call
1,Cc1ccc2[nH]cc(C[C@@H](C)N)c2c1,inactive
2,C[CH2][Hg][S]c1ccccc1C(=O)[O-].[Na+],active
3,CNCCc1ccc(O)c(O)c1,inactive
4,CO[C@H]1[C@@H](O)[C@@H](C)O[C@H](O[C@H]2CC[C@@]3(C)[C@H]4CC[C@@]5(C)[C@@H](C6=CC(=O)OC6)CC[C@]5(O)[C@@H]4CC[C@]3(O)C2)[C@@H]1O,inactive
5,NCC1(c2c(F)cc(F)cc2F)CC1,inactive
6,CC(C)C[C@@H]1C(=O)N2CCC[C@@H]2[C@]2(O)O[C@@](NC(=O)[C@@H]3C=C4c5cccc6[nH]cc(c56)C[C@@H]4N(C)C3)(C(C)C)C(=O)N12,inactive
7,c1cc2c(cc1CN1CCNCC1)OCO2,inactive
8,CCN(Cc1ccc(Cl)nc1)C(=C[N+](=O)[O-])NC,inactive
9,NC(=O)c1ccc(N)nc1,inactive
10,C=CCN1C(=O)NC(=O)/C(=C/c2ccco2)C1=O,active
11,Cc1ccc(N2CCO[C@@H]3CNCC[C@H]3C2)nn1,inactive
12,COc1ccn(C)c(=O)c1C#N,inactive
13,OCC1CCCN2CCCCC12 (configuration not stated),inactive
14,CC(C)c1ccc2[nH]c(=O)c(CCN)cc2c1,inactive
15,C=CCC1(C(C)CCC)C(=O)N=C([S-])NC1=O.[Na+] (configuration not stated),inactive
16,CCN1C[C@H]2CN(Cc3nccn3C)C[C@H]2C1=O,inactive
17,Cc1ccc(C2(CN)CCCCC2)cc1,inactive
18,C[C@@]1(C(=O)O)[C@H]2CC[C@@H](O2)[C@@]1(C)C(=O)O,active
19,C=C1CC2C(CCC3(C)C(=O)CCC23)C2(C)C=CC(=O)C=C12 (configuration not stated),inactive
20,CC[C@@H]1/C=C/C=C/C[C@H](C)[C@@H](O)[C@](C)(O)C(=O)[C@H](C)[C@@H](O)[C@H](C)C(=O)[C@H](C)[C@@H](O)[C@H](C)/C=C/C(=O)O[C@H]2[C@@H](C)[C@@H](CC1)O[C@@]1(CC[C@@H](C)[C@@H](C[C@H](C)O)O1)[C@@H]2C,inactive
21,C=CCC1(O)CCC2C3CCC4=CC(=O)CCC4=C3C=CC21C (configuration not stated),inactive

row,Structure (SMILES),cytotoxicity call
1,CCCCCC1C(=O)OC(C)C(NC(=O)c2cccc(NC=O)c2O)C(=O)OC(C)C1OC(=O)CC(C)C (configuration not stated) [ANTIMYCIN A (A1 shown) ],inactive
2,COc1c2c(cc3c1OCO3)CC[N+](C)=C2.[Cl-],inactive
3,N[C@@H](Cc1ccc(O)cc1)C(=O)NCC(=O)NCC(=O)O,inactive
4,CN1CC[C@]2(CCCO2)C1,inactive
5,S=C=Nc1cccc(C2(N3CCCCC3)CCCCC2)c1,inactive
6,CCOc1ccc(CN)cn1,inactive
7,C=C(C)C1Cc2c(ccc3c2OC2COc4cc(OC)c(OC)cc4C2C3=O)O1 (configuration not stated),inactive
8,C[C@H]1O[C@H](n2cnc3c(N)ncnc32)C[C@@H]1O,inactive
9,COC(=O)[C@@]1(Cc2ccccc2N=[N+]=[N-])N=C(c2ccc(OCCCO)cc2)O[C@H]1c1ccccc1N=[N+]=[N-],active
10,CC1=C(O)C(=O)C=C2C1=CC=C1C2(C)CCC2(C)C3CC(C)(C(=O)O)CCC3(C)CCC12C (configuration not stated),active
11,C[C@]12C(=O)OC(=O)[C@]1(C)[C@H]1CC[C@H]2O1,active
12,CC1OC(OC2C=C3CCC4C(CCC5(C)C(c6ccc(=O)oc6)CCC45O)C3(C)CC2)C(O)C(O)C1O (configuration not stated),active
13,CCC[C@@H](CN)c1ccc(F)cc1,inactive
14,C[C@H](CO)N1C[C@H](C)[C@@H](CN(C)C(=O)Oc2ccc3ccccc3c2)OCc2cnnn2CCCC1=O,inactive
15,COC1C(O)C(C)OC(OC2CCC3(C=O)C(CCC4C3CCC3(C)C(C5=CC(=O)OC5)CCC43O)C2)C1O (configuration not stated),active
16,O=C1CO[C@H]2CNC[C@@H]2N1CC1CCCC1,inactive
17,CCN1C[C@]2(OC(=O)c3ccccc3NC(C)=O)CC[C@H](OC)[C@@]34[C@@H]2C[C@@H]([C@@H]13)[C@@]1(O)C[C@H](OC)[C@H]2C[C@@H]4[C@]1(O)[C@H]2OC,inactive
18,O=C(NC(=O)c1c(F)cccc1F)Nc1ccc(Cl)cc1,inactive
19,CC[C@@]1(O)C[C@H](O[C@H]2C[C@H](N(C)C)[C@H](O)[C@H](C)O2)c2c(cc3c(c2O)C(=O)c2c(O)ccc(O)c2C3=O)[C@H]1C(=O)OC,inactive
20,CCOC(=O)c1c(CN2CCN(Cc3ccccc3)CC2)n(Cc2ccccc2)c2cc(Br)c(O)cc12,active
21,C=CCC1(O)CCC2C3CCC4=CCCCC4C3CCC21C (configuration not stated),active

row,Structure (SMILES),cytotoxicity call
1,O=C(O)C=CC(=O)O.c1ccc2nc(N3CCNCC3)ccc2c1,inactive
2,Br.CC(Cc1ccc(O)cc1)NCC(O)c1cc(O)cc(O)c1 (configuration not stated),inactive
3,Cl.OC1CCCCC1N1CCC(c2ccccc2)CC1 (configuration not stated),inactive
4,Cc1nc([N+](=O)[O-])c(N2CCNCC2)[nH]1,inactive
5,CC(=O)OCC1=C(C(=O)[O-])N2C(=O)C(NC(=O)CCCC(N)C(=O)[O-])C2SC1.[Zn+2] (configuration not stated),inactive
6,CN(C)C(=O)CCC(=O)N1C[C@H]2C[C@@H]1CN2,inactive
7,OCCN[C@@H]1c2ccccc2[C@H]2CNC[C@H]21,inactive
8,CCN1C(=O)/C(=C/c2ccc[nH]2)C(=O)NC1=S,inactive
9,COc1cc2c(cc1OC)C1C(=O)c3ccc4c(c3OC1CO2)CC(C(C)C)O4 (configuration not stated),inactive
10,CCCCCCCCCc1ccc(O)cc1,active
11,Cc1ccc(OC(=O)N(C)C[C@H]2OCc3ccccc3-c3c(n(C)c4ccccc34)C(=O)N([C@@H](C)CO)C[C@@H]2C)cc1,inactive
12,Nc1c[n+](CCc2ccccc2)no1,inactive
13,Cc1nc2c(=O)n(C)c(=O)nc-2n(C)n1,active
14,CC(C)n1cnnc1CCN,inactive
15,CNc1ccccc1C(=O)O,inactive
16,C[C@@H]1O[C@@H](O[C@H]2CC[C@]3(C=O)[C@H]4CC[C@]5(C)[C@@H](C6=CC(=O)OC6)CC[C@]5(O)[C@@H]4CC[C@]3(O)C2)[C@H](O)[C@H](O)[C@H]1O,active
17,O=c1cccc2n1CC1CNCC2C1 (configuration not stated),inactive
18,O=c1[nH]c2ccccc2n1C1CCN(CCCC(c2ccc(F)cc2)c2ccc(F)cc2)CC1,active
19,COC(=O)[C@]1(Cc2ccccc2CN=[N+]=[N-])N=C(c2ccc(OCCCO)cc2)O[C@@H]1c1ccccc1N=[N+]=[N-],inactive
